# From PubChem BioAssay
# Inconclusive results are not listed. Active and inactive are the calls of the source.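 How the source made its calls, unless noted: active means inhibition above 50%, about 3 SD of the validation set; inactive means the rest.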
# Key:
# [1] = rapamycin-like changes in RPL19A-GFP expression – cell-based, S. cerevisiae, multiplex flow cytometry, primary screen (AID 1862; in the data active means percent of DMSO control GFP below about 86%;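 further: lower values mimic rapamycin by blocking the RPL19A rise seen in DMSO cells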); details: S. cerevisiae RPL19A-GFP strain, flow cytometry fluorescence, 3 h; at 10 µM; stronger effect = lower value
# [2] = TOR pathway GLN3 branch reporter MEP2-GFP changes – S. cerevisiae, multiplex flow cytometry, primary screen (AID 1867;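 active means GFP response, as percent of the DMSO control, above the screen-wide mean plus 3 SD, about 139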;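 further: median GFP channel fluorescence of barcode-gated MEP2-GFP cells measured by flow cytometry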); details: S. cerevisiae MEP2-GFP strain, 3 h, at 10 µM, stronger effect = higher value, 100% means same as DMSO wells
# [3] = TOR pathway RTG branch CIT2 reporter changes – S. cerevisiae, GFP fusion, multiplex flow cytometry, primary screen (AID 1870;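 active means percent response above a set limit, the screen-wide mean plus 3 SD, cut at about 130% in these data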;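 further: barcoded CIT2-GFP strain pooled with four other GFP strains with rapamycin as positive control; median GFP fluorescence per well over plate mean of DMSO wells so 100% = DMSO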); details: S. cerevisiae CIT2-GFP expression, 3 h, at 10 µM, stronger effect = higher value
# [4] = TOR pathway LAP4-GFP level changes – S. cerevisiae, multiplex flow cytometry, primary screen (AID 1873;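 active means GFP signal, as percent of the solvent control, above the screen mean plus 3 SD, about 149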); details: S. cerevisiae LAP4-GFP expression, 3 h, at 10 µM, stronger effect = higher value
# [5] = yeast AGP1-GFP level changes, GLN3 branch – cell-based, multiplex flow cytometry, S. cerevisiae, primary screen (AID 1887;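 active means GFP signal above the screen-wide mean plus 3 SD, that is over about 124.5% of the solvent control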;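 further: AGP1-GFP fusion strain of S. cerevisiae within a five-strain barcoded multiplex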); details: 3 h, at 10 µM, stronger effect = higher value
# [6] = reduced mouse 2C T cell binding to pMHC/ICAM-1 vesicles – MLPCN validation set, flow cytometry, LFA-1/ICAM-1 modulator project, pilot screen (AID 2523;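 active means response below a set limit, under 55% cells CD8-positive and vesicle-bound, and CD8 cells' 90th-percentile brightness under 279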;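 on vesicle binding response: mean PE anti-B7-1 fluorescence of CD8+ cells relative to row control; 100% = QL9-loaded vesicles with DMSO vehicle in the same plate row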); details: 2C mouse CD8+ T cells, at 7 µM, stronger effect = lower value; double positive events: measured here: CD8+/vesicle+ event percentage
# [7] = molecular target: Integrin beta-1 (Homo sapiens) + Integrin alpha-4 (Homo sapiens) (UniProt P13612+P05556); experiment: alpha4beta1 integrin LIBS antibody binding reduction – U937 cells, HUTS-21 mAb, flow cytometry, validation set, VLA-4 allosteric modulator project, pilot screen (AID 2674); details: HUTS-21 LIBS mAb binding, at 6.7 µM, stronger effect = higher value, binding induced by LDV ligand;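 further: antibody binding induced by the VLA-4 ligand LDV present at three times its Kd; 0% = LDV ligand with antibody and no compound and 100% = antibody without LDV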
# [8] = calorie-restriction mimetic ROS inhibitors, yeast – validation compound set, pilot screen (AID 2706;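 active means superoxide response below 65% of plate, a cut near 3 SD across the whole screen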;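 further: yeast exposed to compound for one week at 30 degrees C before staining; 100% = mean of all compound wells on the same plate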); details: S. cerevisiae aging, superoxide DHE fluorescence; at 10 µM; stronger effect = lower value
# [9] = molecular target: Beta-adrenergic receptor kinase 1 (Homo sapiens) (UniProt P25098); experiment: GRK2 binders displacing RNA aptamer, biochemical, validation, human GRK2, bead flow cytometry (AID 488806;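 active means aptamer binding inhibition above 30%, about 3 SD of noise from non-fluorescent compounds; inactive means inhibition at or below 30%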); details: bead-bound GRK2, FAM-aptamer displacement, at 10 µM, stronger effect = higher value
# [10] = molecular target: Beta-2 adrenergic receptor (Homo sapiens) (UniProt P07550); experiment: agonist-induced loss of surface beta2AR – cell-based, FAP fluorogen, flow cytometry, validation set, pilot screen (AID 504459;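 active means percent response above 42, roughly 3 SD of non-fluorescent test compounds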;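 further: agonist-driven loss of surface beta2AR via internalization measured by FAP dye flow cytometry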); details: Am2.2-beta2AR cells, at 10 µM, stronger effect = higher value
# [11] = molecular target: AP-2 complex subunit beta (Homo sapiens) (UniProt P63010); experiment: beta-arrestin/AP2 interaction blockers – biochemical, validation set, GST-AP2 beads, flow cytometry, pilot screen (AID 504541;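 active means inhibition above 54%, about 3 SD of non-fluorescent compounds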;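 further: AP2 carries R879A mutation and is captured from E. coli lysate; bead-bound FITC arrestin peptide fluorescence measuring arrestin peptide binding to AP2; 0% = DMSO wells and 100% = excess unlabeled arrestin peptide control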); details: FITC arrestin peptide, at 10 µM, stronger effect = higher value, AP2 beta2 appendage fragment, R879A mutant
# [12] = cytosolic pH regulators acting via V-ATPase – S. cerevisiae, pHLuorin, HTS validation (AID 504600; in the data active means response above about 15%;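 further: plate controls were DMSO for no effect and reference compound for full effect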); details: V-ATPase proton transport, at 10 µM, stronger effect = higher value
# [13] = system: anti-desmoglein-3 scFv antibody binding to human DSG3; experiment: blockers of pathogenic pemphigus antibody–desmoglein-3 binding – biochemical, validation compound set, bead-based, flow cytometry, pilot screen (AID 588368;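 active means binding below the plate cutoff, the plate median minus 3 SD, with a reading above zero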;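 further: signal is the median channel fluorescence of bead-bound GFP antibody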); details: Protein G beads, DSG3-Fc, scFv-GFP binding, at 10 µM, stronger effect = lower value
# [14] = Nile Red efflux blockade in pump-expressing yeast – validation compound set, multiplex, phenotypic, pilot screen (AID 588506;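 active means efflux inhibition above 0.42, the validation set average plus 4 SD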;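 further: Nile Red retained in cells so higher fluorescence means more efflux inhibition; 0 = negative control wells and 1 = enniatin B 25 µM full block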); details: S. cerevisiae pump-expressing triplex, Nile Red efflux flow cytometry; at 10 µM; stronger effect = higher value; the pumps come from Candida albicans
# [15] = molecular target: ATP-binding cassette sub-family B member 6 (Homo sapiens) (UniProt Q9NP58); experiment: blockers of ABCB6-driven porphyrin uptake – K562-ABCB6 cells, flow cytometry, validation set, pilot screen (AID 588550;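 active means inhibition above the screen-wide mean plus 3 SD, about 51%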;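 further: 0% = DMSO wells and 100% = benzethonium chloride 70 µM positive control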); details: K562-ABCB6 porphyrin accumulation, 1 h, at 10 µM, stronger effect = higher value
# [16] = AML differentiation inducers, ER-HoxA9 marrow cells – cell-based, GFP/MAC1 double positive, flow cytometry, validation set, primary screen (AID 588685;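 active means differentiation response of at least 50%, scaled between solvent and reference control, from cells with both markers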;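 further: compound exposure lasts four days before antibody staining and flow analysis; 0% = DMSO wells and 100% = 5 µM fulvestrant positive control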); details: stronger effect = higher value, normalized: vehicle 0, fulvestrant 100
# Chain of Integrin beta-1 (Homo sapiens) + Integrin alpha-4 (Homo sapiens) (P05556 whole entry, looked up): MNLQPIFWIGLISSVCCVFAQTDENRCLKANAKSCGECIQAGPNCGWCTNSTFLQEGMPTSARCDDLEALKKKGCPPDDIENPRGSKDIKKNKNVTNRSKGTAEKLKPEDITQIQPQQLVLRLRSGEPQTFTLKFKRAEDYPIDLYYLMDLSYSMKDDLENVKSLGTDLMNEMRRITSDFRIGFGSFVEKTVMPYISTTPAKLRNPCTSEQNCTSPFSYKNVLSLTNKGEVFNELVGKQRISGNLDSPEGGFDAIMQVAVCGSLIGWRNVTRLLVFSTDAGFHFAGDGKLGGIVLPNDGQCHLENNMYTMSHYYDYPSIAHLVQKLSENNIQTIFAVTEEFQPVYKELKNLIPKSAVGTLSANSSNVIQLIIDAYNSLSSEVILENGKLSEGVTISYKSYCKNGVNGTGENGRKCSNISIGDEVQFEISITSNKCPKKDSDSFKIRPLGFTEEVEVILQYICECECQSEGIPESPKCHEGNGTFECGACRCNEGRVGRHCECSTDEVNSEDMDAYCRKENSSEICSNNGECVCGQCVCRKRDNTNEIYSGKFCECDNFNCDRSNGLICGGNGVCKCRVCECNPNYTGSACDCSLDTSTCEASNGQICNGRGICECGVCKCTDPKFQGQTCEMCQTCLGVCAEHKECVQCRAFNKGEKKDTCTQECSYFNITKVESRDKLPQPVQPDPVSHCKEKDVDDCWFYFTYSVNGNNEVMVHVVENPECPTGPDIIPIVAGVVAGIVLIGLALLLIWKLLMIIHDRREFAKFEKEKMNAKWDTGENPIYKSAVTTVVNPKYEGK
# Chain of Integrin beta-1 (Homo sapiens) + Integrin alpha-4 (Homo sapiens) (P13612 whole entry, looked up): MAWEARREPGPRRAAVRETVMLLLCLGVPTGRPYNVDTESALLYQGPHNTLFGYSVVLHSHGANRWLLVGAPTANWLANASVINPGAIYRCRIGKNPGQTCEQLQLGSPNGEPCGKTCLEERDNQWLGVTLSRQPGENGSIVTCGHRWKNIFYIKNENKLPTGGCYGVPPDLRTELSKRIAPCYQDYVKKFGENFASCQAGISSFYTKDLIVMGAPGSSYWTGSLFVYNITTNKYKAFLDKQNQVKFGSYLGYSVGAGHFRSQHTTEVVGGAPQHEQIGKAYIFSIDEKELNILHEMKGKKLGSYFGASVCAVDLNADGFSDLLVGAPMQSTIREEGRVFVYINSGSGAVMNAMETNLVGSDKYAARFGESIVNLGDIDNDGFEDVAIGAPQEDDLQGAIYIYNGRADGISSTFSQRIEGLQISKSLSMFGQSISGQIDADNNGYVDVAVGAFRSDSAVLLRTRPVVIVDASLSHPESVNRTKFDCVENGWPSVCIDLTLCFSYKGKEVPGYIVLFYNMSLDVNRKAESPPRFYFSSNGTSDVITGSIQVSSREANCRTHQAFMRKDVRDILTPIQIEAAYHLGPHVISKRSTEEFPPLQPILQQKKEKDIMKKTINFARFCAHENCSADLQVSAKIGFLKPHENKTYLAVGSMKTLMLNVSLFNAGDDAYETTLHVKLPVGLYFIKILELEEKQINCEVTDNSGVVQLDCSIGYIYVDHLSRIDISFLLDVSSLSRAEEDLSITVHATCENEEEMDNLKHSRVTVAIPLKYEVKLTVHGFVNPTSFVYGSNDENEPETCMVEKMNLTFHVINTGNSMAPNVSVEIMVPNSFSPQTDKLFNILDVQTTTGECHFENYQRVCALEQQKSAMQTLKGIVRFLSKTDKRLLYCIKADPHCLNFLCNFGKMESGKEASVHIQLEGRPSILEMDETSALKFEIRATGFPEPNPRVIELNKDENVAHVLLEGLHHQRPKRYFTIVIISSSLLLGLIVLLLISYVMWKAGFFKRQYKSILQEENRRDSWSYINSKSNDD
# Chain of Beta-2 adrenergic receptor (Homo sapiens) (P07550 whole entry, looked up): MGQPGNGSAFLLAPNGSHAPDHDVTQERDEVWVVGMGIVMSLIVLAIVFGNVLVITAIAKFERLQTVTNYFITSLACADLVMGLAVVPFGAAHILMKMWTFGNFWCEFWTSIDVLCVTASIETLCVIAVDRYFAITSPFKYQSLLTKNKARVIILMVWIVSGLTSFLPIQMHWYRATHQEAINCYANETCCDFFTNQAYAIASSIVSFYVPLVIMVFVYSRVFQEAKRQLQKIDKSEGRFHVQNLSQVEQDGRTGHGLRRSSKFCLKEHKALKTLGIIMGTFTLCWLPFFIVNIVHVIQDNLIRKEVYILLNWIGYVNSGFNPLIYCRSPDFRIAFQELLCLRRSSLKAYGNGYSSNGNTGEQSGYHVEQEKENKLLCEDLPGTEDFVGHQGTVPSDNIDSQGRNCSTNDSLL
# Chain of AP-2 complex subunit beta (Homo sapiens) (P63010 whole entry, looked up, the tested form may be a part, one chain of several): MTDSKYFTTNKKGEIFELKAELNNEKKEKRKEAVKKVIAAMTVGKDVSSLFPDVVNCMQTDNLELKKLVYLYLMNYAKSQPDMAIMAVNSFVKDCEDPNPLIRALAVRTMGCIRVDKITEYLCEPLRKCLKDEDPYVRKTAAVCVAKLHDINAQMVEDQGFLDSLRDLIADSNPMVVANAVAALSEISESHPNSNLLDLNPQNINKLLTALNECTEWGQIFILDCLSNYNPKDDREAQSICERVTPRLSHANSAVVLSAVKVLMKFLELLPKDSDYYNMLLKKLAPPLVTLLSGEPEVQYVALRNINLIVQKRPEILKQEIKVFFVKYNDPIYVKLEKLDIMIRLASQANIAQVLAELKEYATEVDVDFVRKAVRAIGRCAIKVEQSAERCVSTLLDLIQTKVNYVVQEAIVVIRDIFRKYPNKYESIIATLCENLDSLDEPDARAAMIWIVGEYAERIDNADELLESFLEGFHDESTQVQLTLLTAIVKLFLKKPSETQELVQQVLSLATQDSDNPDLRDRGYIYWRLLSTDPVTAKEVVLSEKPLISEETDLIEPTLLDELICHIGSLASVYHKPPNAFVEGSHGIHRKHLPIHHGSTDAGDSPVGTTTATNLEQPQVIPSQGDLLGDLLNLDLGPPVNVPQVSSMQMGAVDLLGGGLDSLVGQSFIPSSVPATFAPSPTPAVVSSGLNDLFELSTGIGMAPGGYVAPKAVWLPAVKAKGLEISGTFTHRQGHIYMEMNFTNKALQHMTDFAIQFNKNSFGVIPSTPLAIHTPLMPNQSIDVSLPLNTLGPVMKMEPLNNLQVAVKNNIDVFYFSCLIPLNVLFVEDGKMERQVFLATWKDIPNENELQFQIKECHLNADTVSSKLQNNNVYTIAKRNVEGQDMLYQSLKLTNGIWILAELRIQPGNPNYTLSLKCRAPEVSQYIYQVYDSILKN
# Chain of Beta-adrenergic receptor kinase 1 (Homo sapiens) (P25098 whole entry, looked up): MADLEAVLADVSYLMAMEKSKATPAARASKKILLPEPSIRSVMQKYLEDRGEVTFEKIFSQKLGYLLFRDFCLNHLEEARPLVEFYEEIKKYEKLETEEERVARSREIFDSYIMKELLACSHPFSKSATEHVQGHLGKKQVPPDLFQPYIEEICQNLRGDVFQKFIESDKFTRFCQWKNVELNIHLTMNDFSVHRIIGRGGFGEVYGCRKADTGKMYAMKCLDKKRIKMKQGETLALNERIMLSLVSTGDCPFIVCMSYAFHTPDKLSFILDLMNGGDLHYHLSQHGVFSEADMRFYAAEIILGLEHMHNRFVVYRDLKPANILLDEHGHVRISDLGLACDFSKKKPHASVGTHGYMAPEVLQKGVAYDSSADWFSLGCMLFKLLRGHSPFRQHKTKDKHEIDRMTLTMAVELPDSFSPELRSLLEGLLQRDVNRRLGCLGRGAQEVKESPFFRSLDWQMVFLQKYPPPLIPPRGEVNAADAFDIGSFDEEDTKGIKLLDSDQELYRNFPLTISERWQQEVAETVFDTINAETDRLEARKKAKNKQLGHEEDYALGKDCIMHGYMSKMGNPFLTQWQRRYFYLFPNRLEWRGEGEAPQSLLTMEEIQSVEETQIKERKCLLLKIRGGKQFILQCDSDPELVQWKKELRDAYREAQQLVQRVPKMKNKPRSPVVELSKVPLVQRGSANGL
# Chain of ATP-binding cassette sub-family B member 6 (Homo sapiens) (Q9NP58 whole entry, looked up): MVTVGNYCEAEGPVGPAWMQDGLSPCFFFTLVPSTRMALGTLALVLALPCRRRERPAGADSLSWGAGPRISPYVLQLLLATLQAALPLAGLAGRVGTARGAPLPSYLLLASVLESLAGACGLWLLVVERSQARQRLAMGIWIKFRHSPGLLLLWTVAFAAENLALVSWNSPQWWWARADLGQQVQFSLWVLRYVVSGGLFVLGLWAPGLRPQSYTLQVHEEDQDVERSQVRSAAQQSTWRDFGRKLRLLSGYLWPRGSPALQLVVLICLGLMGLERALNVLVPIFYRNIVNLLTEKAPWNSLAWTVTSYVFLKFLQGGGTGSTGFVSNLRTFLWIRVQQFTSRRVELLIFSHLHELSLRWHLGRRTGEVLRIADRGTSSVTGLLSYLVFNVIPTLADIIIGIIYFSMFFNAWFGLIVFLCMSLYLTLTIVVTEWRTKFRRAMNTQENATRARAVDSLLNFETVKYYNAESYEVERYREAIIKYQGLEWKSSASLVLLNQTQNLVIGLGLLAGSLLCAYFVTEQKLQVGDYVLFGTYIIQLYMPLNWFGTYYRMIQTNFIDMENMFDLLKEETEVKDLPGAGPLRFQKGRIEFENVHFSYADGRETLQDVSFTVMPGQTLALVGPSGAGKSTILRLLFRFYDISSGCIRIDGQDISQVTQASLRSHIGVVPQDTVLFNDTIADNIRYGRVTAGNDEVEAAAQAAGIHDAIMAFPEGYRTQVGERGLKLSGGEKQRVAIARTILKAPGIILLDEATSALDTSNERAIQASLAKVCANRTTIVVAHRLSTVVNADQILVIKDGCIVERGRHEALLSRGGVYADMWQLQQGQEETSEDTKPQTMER
SMILES,percent of DMSO control GFP [1],GFP response vs DMSO [2],percent response of DMSO control [3],GFP response vs DMSO [4],"GFP response, % of DMSO [5]",double positive events [6],vesicle binding response [6],inhibition [7],superoxide response (% of plate) [8],aptamer binding inhibition [9],response [10],inhibition [11],response [12],binding (% of control) [13],efflux inhibition (fraction of control) [14],inhibition [15],differentiation response [16]
Nc1ccc2nc(Cc3ccccc3)[nH]c2c1,90.2% (inactive),150% (active),108% (inactive),82.5% (inactive),89.4% (inactive),60.5%,192% (inactive),3.55% (inactive),102% (inactive),7% (inactive),10.6% (inactive),-0.76% (inactive),-0.84% (inactive),98% (inactive),0.48 (active),3% (inactive),15.6% (inactive)
CC(C)COCC(CN(Cc1ccccc1)c1ccccc1)N1CCCC1 (stereo not given),93.5% (inactive),121% (inactive),104% (inactive),74.3% (inactive),91.9% (inactive),61.3%,119% (inactive),1.61% (inactive),116% (inactive),-2% (inactive),8.3% (inactive),-11.8% (inactive),0.91% (inactive),113% (inactive),0.16 (inactive),8% (inactive),-0.82% (inactive)
COc1ccc(NC(=O)Nc2ccc(C(C)C)cc2)cc1,104% (inactive),103% (inactive),101% (inactive),95.9% (inactive),88.6% (inactive),56.2%,126% (inactive),20.4% (inactive),98.7% (inactive),7% (inactive),2.17% (inactive),-5.4% (inactive),-1.78% (inactive),97.3% (inactive),0.03 (inactive),-11% (inactive),2.74% (inactive)
COc1ccccc1N1CCN(CC(O)COc2cccc3ccccc23)CC1 (stereo not given),102% (inactive),105% (inactive),98.3% (inactive),109% (inactive),118% (inactive),64.3%,192% (inactive),8.25% (inactive),97.5% (inactive),6% (inactive),-24.7% (inactive),-5.11% (inactive),5.97% (inactive),107% (inactive),-0.09 (inactive),-4% (inactive),4.86% (inactive)
COc1ccc2cc(C(=O)Nc3ccc(S(N)(=O)=O)cc3)sc(=O)c2c1OC,93.7% (inactive),110% (inactive),114% (inactive),79.8% (inactive),98.9% (inactive),57.9%,258% (inactive),3.55% (inactive),101% (inactive),-4% (inactive),19.2% (inactive),-1.93% (inactive),0.97% (inactive),97.8% (inactive),0.19 (inactive),7% (inactive),-9.01% (inactive)
CC1(C)CC(=O)C2=C(C1)c1c(ccc3ccccc13)NC2c1ccco1 (stereo not given),98.8% (inactive),105% (inactive),93.9% (inactive),123% (inactive),99.5% (inactive),57%,182% (inactive),-8.62% (inactive),107% (inactive),6% (inactive),14.4% (inactive),13.8% (inactive),1.12% (inactive),104% (inactive),-0.06 (inactive),3% (inactive),28% (inactive)
CCCCOc1ccc(CC(=O)NO)cc1,87.8% (inactive),113% (inactive),106% (inactive),75.9% (inactive),75% (inactive),48.1%,214% (inactive),-3.24% (inactive),121% (inactive),-2% (inactive),-26.1% (inactive),3.29% (inactive),1.03% (inactive),104% (inactive),0.09 (inactive),9% (inactive),2.46% (inactive)
O=C(CNC(=O)OCc1ccccc1)Oc1cc2oc(=O)cc(-c3ccccc3)c2cc1Cl,97.5% (inactive),107% (inactive),111% (inactive),107% (inactive),71.1% (inactive),61.1%,423% (inactive),-0.27% (inactive),207% (inactive),8% (inactive),-13.2% (inactive),12.8% (inactive),-27.5% (inactive),103% (inactive),-0.09 (inactive),1% (inactive),-4% (inactive)
CN(C)c1ccc(CNCCC(Cc2ccccc2)c2ccco2)cc1 (stereo not given),101% (inactive),93.5% (inactive),108% (inactive),89.4% (inactive),101% (inactive),58.2%,31.1% (inactive),1.12% (inactive),92.3% (inactive),-4% (inactive),9.55% (inactive),-16.6% (inactive),2.43% (inactive),105% (inactive),0.17 (inactive),4% (inactive),-5.68% (inactive)
CC(C)Cc1ccc(C(C)C(=O)O)cc1 (stereo not given),105% (inactive),104% (inactive),95.7% (inactive),142% (inactive),111% (inactive),59.8%,141% (inactive),4.84% (inactive),144% (inactive),0% (inactive),-11.9% (inactive),-1.77% (inactive),0.95% (inactive),107% (inactive),-0.17 (inactive),5% (inactive),-1.05% (inactive)
